Source: PubChem BioAssay (NCI)
The panel holds about 79,000 compounds, 15% with a hit somewhere; the sample as a whole holds those more often. Activity calls are given as the source filed them. Rule as the data show it: active = growth inhibition above about 70%; inactive = the rest.

Key:
[1] = NCI Yeast Anticancer Drug Screen. Data for the rad50 strain (AID 155);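 also: 0% = growth of vehicle-only cultures of the same strain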; conditions: S. cerevisiae rad50 strain growth inhibition; at 50.0 µM; hits give high values
How it was run: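 Relative growth inhibition (compound vs vehicle) was measured in yeast with a defined repair-gene alteration.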

[2] = NCI Yeast Anticancer Drug Screen. Data for the mec2-1 strain (AID 157); conditions: S. cerevisiae mec2-1 strain, at 50.0 µM, hits give high values
How it was run: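 Readout is yeast growth inhibition, normalised to vehicle-treated controls, in the mec2-1 strain exposed to compound.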

[3] = NCI Yeast Anticancer Drug Screen. Data for the sgs1 mgt1 strain (AID 161);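 also: 0% = growth of cultures given vehicle only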; conditions: S. cerevisiae sgs1 mgt1 strain, at 50.0 µM, hits give high values
How it was run: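 Percent growth inhibition was derived by comparing compound-exposed mutant yeast with vehicle-exposed cultures. The strain carries alterations in DNA damage repair.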

[4] = NCI Yeast Anticancer Drug Screen. Data for the cln2 rad14 strain (AID 165);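 also: 0% = growth equal to vehicle treated cultures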; conditions: S. cerevisiae cln2 rad14 strain, at 50.0 µM, hits give high values
How it was run: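 Relative to vehicle controls, growth inhibition of compound-treated cln2 rad14 yeast was recorded.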

[5] = NCI Yeast Anticancer Drug Screen. Data for the bub3 strain (AID 167); conditions: S. cerevisiae bub3 mutant strain, at 50.0 µM, hits give high values
How it was run: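 Screening used yeast with an engineered genetic alteration affecting cell cycle control. Compound-exposed cultures were compared with vehicle cultures, and reduced growth was taken as inhibition.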

[6] = NCI Yeast Anticancer Drug Screen. Data for the mlh1 rad18 strain (AID 175); conditions: S. cerevisiae mlh1 rad18 strain growth inhibition; at 50.0 µM; hits give high values
How it was run: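 Test agents were incubated with a yeast strain of defined genotype (DNA damage repair defect). Inhibition of growth was derived by comparison with vehicle-exposed cultures.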

Measured: growth inhibition

COc1ccccc1N1C(=O)/C(=N\OC(=O)c2c(-c3c(Cl)cccc3Cl)noc2C)SC1=S
inactive: [1] -13.9% | [2] -26.6% | [3] -19.5% | [4] 11% | [5] -34.8% | [6] -0.2%

C=C1CC2(CC(c3ccccc3Cl)OC(c3ccccc3Cl)C2)OC1=O (configuration not stated)
inactive: [1] 27.2% | [2] 47.2% | [3] 23.2% | [4] 33.2% | [5] 20.7% | [6] 18.8%

CCOC(=O)/C=C1\NC(=O)N(CCCCCCN2C(=O)N/C(=C\C(=O)OCC)C2=O)C1=O
inactive: [1] 44.7% | [2] 13.3% | [3] 39.2% | [4] 7.95% | [5] -1.95% | [6] 29.9%

CCOC(=O)N1Cc2cc3ccccc3nc2C1CC(=O)O (configuration not stated)
inactive: [1] -14.8% | [2] 11.9% | [3] -3.6% | [4] -28.1% | [5] -1.65% | [6] -24.8%

O=C(Cn1c(=O)oc2ccc(C(=O)c3cccc(Cl)c3)cc21)c1ccccc1
inactive: [1] -47.4% | [2] -3.15% | [3] -20.6% | [4] -19.5% | [5] 11.3% | [6] -28.1%

CCC(C)C(CC)C(=O)N(C)C(=O)N(C)C(C)=O (configuration not stated)
inactive: [1] -19.2% | [2] 33.3% | [3] 4.5% | [4] -33.5% | [5] 13.7% | [6] 12.5%

N=c1sc(N2CCOCC2)nn1CC(=O)c1ccccc1
inactive: [1] 3.25% | [2] -20.9% | [3] -18.2% | [4] 4.35% | [5] -17.1% | [6] 15.1%

CC1=CC(=O)C(CCC#N)C(C)(C)C1 (configuration not stated)
inactive: [1] -8.6% | [2] -17.9% | [3] -1.75% | [4] -36.9% | [5] 5.85% | [6] -0.4%

COc1ccc2c3c([nH]c2c1)CCN(CCCC(=O)c1ccc(F)cc1)C3
inactive: [1] -8.15% | [2] -4% | [3] 42.6% | [4] 31.1% | [5] 45.2% | [6] 1.8%

c1ccc(C[S][Sn]([c]2ccccc2)([c]2ccccc2)[c]2ccccc2)cc1
active: [1] 97.5% | [2] 96.2% | [3] 97% | [4] 94.4% | [5] 97% | [6] 93%

Cc1[nH]c(=S)[nH]c(=O)c1CCC(C)C
inactive: [1] 9.5% | [2] 14.8% | [3] 14.1% | [4] 52.1% | [5] 37.8% | [6] 6.5%

NC(=O)C(F)(F)C(F)(F)C(N)=O
inactive: [1] -28.1% | [2] -16.8% | [3] -15% | [4] -51.6% | [5] 3.25% | [6] -1.9%

S=C(NNC1=NCCN1)Nc1ccccc1
inactive: [1] -54% | [2] -19.9% | [3] -19.8% | [4] 3.15% | [5] -20.9% | [6] -12.7%

O=C(c1ccccc1)C12CCCC(CC1)C2 (configuration not stated)
inactive: [1] 0.15% | [2] -19.9% | [3] -2.2% | [4] -37.5% | [5] -9.6% | [6] 0.65%

O=CC1CCCc2ccccc21 (configuration not stated)
inactive: [1] 17.1% | [2] -20.5% | [3] -0.7% | [4] -5.7% | [5] 3.9% | [6] 5.6%

O=C1c2cc(Cl)ccc2-c2ccc(Cl)cc21
inactive: [1] 2.75% | [2] 2.85% | [3] -4.85% | [4] -11.8% | [5] -1.2% | [6] 1.05%

CCCCCCCCSc1nc(Nc2cc(C(C)(C)C)c(O)c(C(C)(C)C)c2)nc(SCCCCCCCC)n1
inactive: [1] 41.6% | [2] 1.95% | [3] 13.1% | [4] 34.1% | [5] -0.9% | [6] 28.4%

O=C(Cc1ccccc1)N(C(=O)c1ccccc1)c1ccccc1
inactive: [1] 8.9% | [2] 14.5% | [3] 10.8% | [4] 9.1% | [5] 24.1% | [6] 15.7%

CCc1ccccc1NC(=O)C1=C(C)NC(C)=C(C(=O)Nc2ccccc2CC)C1c1ccc(NC(C)=O)cc1
inactive: [1] -11.1% | [2] 19.8% | [3] 3.25% | [4] 13.6% | [5] 11.4% | [6] -4.25%

O=C(O)Cc1ccc(Br)cc1
inactive: [1] 29.4% | [2] -8.95% | [3] 11.9% | [4] 10.8% | [5] 1.1% | [6] 5.7%

CCOc1ccc(CN(CCN2CCCCC2)c2ccccn2)cc1
inactive: [1] 26.6% | [2] 9.45% | [3] 23.4% | [4] -7.4% | [5] 11.5% | [6] 24.1%

N#C/C(=C\c1ccco1)C(=O)Nc1ccc(Br)cc1
inactive: [1] 27.9% | [2] -3.75% | [3] 1.65% | [4] -35.8% | [5] 9.1% | [6] 23.8%

COc1cc(/C=C/C=C(C(=O)O)C(=O)O)cc(OC)c1OC
inactive: [1] -5% | [2] -1.2% | [3] -14.7% | [4] -11.4% | [5] -6.2% | [6] -4.45%

CC1(C=O)CCCC2(C)[C@@H]1CCC13CC(CC[C@H]12)C(C(=O)O)C3 (some centres not stated)
inactive: [1] 28.9% | [2] 30.6% | [3] 22.6% | [4] 14.3% | [5] 26.8% | [6] 16.7%

CSc1nc(-c2ccc([N+](=O)[O-])cc2)oc1/N=C/c1ccc([N+](=O)[O-])cc1
inactive: [1] -8.45% | [2] -9.65% | [3] -14.6% | [4] -29.1% | [5] 3% | [6] 4.35%

CC(=O)OC1C[C@@](C)(O)[C@@]23O[C@@H]2[C@@H]2O[C@]2(C)C3C2OC(=O)C(C)[C@H]12 (some centres not stated)
inactive: [1] -0.25% | [2] -20.9% | [3] -6.85% | [4] 7.55% | [5] -6.3% | [6] -9.6%

OCC1OC(n2c(=S)[nH]c3ccccc32)C(O)C1O (configuration not stated)
inactive: [1] 9.4% | [2] -0.9% | [3] 5.4% | [4] 1.2% | [5] 4.4% | [6] 7.4%

O=C(c1ccccc1)[C@H]1Nc2ccc(Cl)cc2[C@H]2c3ccccc3O[C@H]21
inactive: [1] 33.9% | [2] -6.7% | [3] 12.4% | [4] 18.8% | [5] -1.45% | [6] 2.5%

CC(C)(C)c1ccc(O)c(C(O)c2ccncc2)c1 (configuration not stated)
inactive: [1] 7.3% | [2] -12.4% | [3] 9.15% | [4] -6.75% | [5] 1.6% | [6] 16.6%

Cc1cc(CN(C)C)cc(C(C)C)c1O
inactive: [1] 1.85% | [2] -0.9% | [3] -12% | [4] 34.1% | [5] 12.8% | [6] -3.95%

CCOC(=O)NC(=S)Nc1ccn(C)c1
inactive: [1] 10.4% | [2] 36.8% | [3] 4.6% | [4] 39.9% | [5] 1.65% | [6] 46.6%

CCOC(=O)C1CCCCC1C(=O)OCC (configuration not stated)
inactive: [1] -1.7% | [2] -15.8% | [3] -7.3% | [4] -3.55% | [5] -28.1% | [6] -26.9%

COc1ccc(C(=O)OC2CCCC2)cc1
inactive: [1] 45.8% | [2] 6.95% | [3] 39.5% | [4] -9.5% | [5] 9.6% | [6] 24.7%

CCC(Nc1nncs1)Nc1nncs1
inactive: [1] -21.9% | [2] 22.6% | [3] 2.2% | [4] -20.9% | [5] 2.95% | [6] -3%

N#Cc1[nH]c(=O)n(-c2ccc(Cl)cc2)c1N
inactive: [1] -30.1% | [2] -58.6% | [3] -19% | [4] -11.3% | [5] -12.4% | [6] -33%

O=C(OC1COC(OCc2ccccc2)C(OC(=O)c2ccccc2)C1OC(=O)c1ccccc1)c1ccccc1 (configuration not stated)
inactive: [1] 8% | [2] -24.4% | [3] 3.1% | [4] -30.3% | [5] 0.4% | [6] 2.75%

N#CC(/C(=N\NC(N)=S)C(=O)NC1C2CC3CC(C2)CC1C3)c1ccc(Cl)cc1 (configuration not stated)
inactive: [1] 29.2% | [2] 10.2% | [3] 19.8% | [4] 10.1% | [5] 15.4% | [6] 25.4%

N#CCCn1nc(SC2CCCCC2)c(=O)[nH]c1=O
inactive: [1] -4.05% | [2] 1.95% | [3] 2.45% | [4] 32.3% | [5] 4.75% | [6] 4.3%

COc1ccc(/C=C2\CCCC(C(NO)c3ccc(OC)cc3)C2=NO)cc1 (configuration not stated)
inactive: [1] 13.6% | [2] -33.4% | [3] 26.8% | [4] 1.15% | [5] 22.8% | [6] 18.2%

COC(=O)CCSCCC(=O)OC
inactive: [1] 1.5% | [2] -0.15% | [3] -8.15% | [4] -8.2% | [5] 1.75% | [6] -1.95%

Cc1c(Br)c(Br)nn1C(C)C(=O)N(C)C (configuration not stated)
inactive: [1] 1.75% | [2] 1.6% | [3] -4.55% | [4] -40.8% | [5] -31.8% | [6] 4.45%

CC(=O)Nc1ccc2c(c1)Cc1c(F)cc(F)cc1-2
inactive: [1] 35.9% | [2] -9% | [3] 19.6% | [4] 16.1% | [5] 21.9% | [6] 39.8%
